Data reported in the supplement of paper PMC10849652.
About 8,800 targets were measured; listed, in parts, are those with a hit and a random draw of the rest. About 0.5% of all pairs of compound and target were hits. Values without a mark were called inactive.

compound: CN1CCN(CCOc2cc(OC3CCOCC3)c3c(Nc4c(Cl)ccc5c4OCO5)ncnc3c2)CC1 [saracatinib]; assay: log2 fold change, soluble protein after heating vs DMSO (PISA); higher = thermal stabilisation; K562 lysate, 10 uM; active = over 0.2 and 3.5 SD of the protein, either way, in both replicates (recomputed)
Procedure, shortened: (§1)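 Quantification was by TMTpro 16plex LC-MS/MS with equalised channel sums, applied to the supernatant after 21,000xg for 90 min. Samples were crude K562 extract at 1 mg/mL protein in PBS pH 7.4 with 1 mM MgCl2, treated with 10 μM compound for 30 min, heated for 3 min across 48°C-58°C, pooled and brought to 0.5% NP-40 at 4°C. Values are log-two fold changes in thermal stability relative to solvent controls, from duplicates.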

UniProt P28838, sequence (P28838 whole entry, looked up): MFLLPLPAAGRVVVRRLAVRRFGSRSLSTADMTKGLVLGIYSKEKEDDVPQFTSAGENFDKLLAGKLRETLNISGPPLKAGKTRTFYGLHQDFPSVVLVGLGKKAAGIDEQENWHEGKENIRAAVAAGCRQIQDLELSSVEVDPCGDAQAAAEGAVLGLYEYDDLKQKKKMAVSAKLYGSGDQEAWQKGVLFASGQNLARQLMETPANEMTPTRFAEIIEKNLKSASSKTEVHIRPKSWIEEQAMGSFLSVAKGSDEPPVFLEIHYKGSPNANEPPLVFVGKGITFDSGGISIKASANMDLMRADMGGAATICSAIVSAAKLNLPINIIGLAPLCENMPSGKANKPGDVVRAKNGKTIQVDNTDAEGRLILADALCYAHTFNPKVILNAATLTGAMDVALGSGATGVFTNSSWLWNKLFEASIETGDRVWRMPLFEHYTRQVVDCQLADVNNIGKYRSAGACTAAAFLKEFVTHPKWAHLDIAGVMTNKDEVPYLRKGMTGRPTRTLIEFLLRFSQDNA
UniProt Q13601, sequence (Q13601 whole entry, looked up): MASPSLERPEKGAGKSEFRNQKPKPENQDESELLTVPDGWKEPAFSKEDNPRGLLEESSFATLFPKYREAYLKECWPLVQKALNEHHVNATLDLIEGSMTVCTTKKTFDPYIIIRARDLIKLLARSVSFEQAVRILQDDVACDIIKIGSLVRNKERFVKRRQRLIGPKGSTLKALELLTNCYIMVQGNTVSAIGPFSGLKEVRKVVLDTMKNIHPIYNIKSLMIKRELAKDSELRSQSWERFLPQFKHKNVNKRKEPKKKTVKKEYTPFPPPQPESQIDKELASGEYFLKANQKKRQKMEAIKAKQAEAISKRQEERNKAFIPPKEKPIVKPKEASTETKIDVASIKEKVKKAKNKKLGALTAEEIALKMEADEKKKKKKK
UniProt Q00013, sequence (Q00013 whole entry, looked up): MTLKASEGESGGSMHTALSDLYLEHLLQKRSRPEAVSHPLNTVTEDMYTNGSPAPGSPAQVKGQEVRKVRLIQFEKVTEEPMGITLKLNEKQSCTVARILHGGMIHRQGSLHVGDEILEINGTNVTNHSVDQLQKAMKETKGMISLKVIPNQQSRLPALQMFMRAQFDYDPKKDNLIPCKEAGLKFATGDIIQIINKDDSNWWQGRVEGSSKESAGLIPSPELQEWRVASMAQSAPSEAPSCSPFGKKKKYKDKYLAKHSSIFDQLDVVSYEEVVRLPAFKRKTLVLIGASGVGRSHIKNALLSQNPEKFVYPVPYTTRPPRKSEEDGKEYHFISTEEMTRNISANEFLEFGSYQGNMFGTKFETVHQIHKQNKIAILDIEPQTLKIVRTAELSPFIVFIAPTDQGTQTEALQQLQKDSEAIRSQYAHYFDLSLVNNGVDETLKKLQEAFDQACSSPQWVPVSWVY
UniProt Q9BW19, sequence (Q9BW19 whole entry, looked up): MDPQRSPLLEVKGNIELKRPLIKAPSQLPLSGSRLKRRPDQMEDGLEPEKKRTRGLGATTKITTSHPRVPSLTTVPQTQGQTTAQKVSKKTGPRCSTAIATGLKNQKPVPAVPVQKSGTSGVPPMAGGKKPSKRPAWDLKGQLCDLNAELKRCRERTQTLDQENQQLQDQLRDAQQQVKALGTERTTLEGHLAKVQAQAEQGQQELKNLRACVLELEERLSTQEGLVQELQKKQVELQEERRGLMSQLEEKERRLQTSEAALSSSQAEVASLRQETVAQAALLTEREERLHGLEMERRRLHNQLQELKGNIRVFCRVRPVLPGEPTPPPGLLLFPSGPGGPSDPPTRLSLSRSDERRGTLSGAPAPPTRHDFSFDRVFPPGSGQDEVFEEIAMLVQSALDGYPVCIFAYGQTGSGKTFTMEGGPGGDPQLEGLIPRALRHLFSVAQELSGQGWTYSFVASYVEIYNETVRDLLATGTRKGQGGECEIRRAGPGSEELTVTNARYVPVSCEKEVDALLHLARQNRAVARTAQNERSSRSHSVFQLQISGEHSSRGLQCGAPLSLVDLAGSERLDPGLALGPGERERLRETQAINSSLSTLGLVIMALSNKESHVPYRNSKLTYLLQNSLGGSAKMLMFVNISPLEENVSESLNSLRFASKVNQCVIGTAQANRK
UniProt Q8NE86, sequence (Q8NE86 whole entry, looked up): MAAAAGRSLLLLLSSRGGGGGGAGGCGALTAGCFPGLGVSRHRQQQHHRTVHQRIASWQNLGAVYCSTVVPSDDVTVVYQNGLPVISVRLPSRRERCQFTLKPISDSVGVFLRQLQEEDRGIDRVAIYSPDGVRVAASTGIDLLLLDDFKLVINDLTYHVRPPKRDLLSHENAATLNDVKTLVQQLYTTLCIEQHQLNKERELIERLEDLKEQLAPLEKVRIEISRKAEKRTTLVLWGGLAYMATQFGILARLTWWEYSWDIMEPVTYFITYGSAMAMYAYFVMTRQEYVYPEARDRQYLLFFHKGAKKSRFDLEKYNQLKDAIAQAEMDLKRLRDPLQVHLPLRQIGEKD
UniProt O95239, sequence (O95239 whole entry, looked up): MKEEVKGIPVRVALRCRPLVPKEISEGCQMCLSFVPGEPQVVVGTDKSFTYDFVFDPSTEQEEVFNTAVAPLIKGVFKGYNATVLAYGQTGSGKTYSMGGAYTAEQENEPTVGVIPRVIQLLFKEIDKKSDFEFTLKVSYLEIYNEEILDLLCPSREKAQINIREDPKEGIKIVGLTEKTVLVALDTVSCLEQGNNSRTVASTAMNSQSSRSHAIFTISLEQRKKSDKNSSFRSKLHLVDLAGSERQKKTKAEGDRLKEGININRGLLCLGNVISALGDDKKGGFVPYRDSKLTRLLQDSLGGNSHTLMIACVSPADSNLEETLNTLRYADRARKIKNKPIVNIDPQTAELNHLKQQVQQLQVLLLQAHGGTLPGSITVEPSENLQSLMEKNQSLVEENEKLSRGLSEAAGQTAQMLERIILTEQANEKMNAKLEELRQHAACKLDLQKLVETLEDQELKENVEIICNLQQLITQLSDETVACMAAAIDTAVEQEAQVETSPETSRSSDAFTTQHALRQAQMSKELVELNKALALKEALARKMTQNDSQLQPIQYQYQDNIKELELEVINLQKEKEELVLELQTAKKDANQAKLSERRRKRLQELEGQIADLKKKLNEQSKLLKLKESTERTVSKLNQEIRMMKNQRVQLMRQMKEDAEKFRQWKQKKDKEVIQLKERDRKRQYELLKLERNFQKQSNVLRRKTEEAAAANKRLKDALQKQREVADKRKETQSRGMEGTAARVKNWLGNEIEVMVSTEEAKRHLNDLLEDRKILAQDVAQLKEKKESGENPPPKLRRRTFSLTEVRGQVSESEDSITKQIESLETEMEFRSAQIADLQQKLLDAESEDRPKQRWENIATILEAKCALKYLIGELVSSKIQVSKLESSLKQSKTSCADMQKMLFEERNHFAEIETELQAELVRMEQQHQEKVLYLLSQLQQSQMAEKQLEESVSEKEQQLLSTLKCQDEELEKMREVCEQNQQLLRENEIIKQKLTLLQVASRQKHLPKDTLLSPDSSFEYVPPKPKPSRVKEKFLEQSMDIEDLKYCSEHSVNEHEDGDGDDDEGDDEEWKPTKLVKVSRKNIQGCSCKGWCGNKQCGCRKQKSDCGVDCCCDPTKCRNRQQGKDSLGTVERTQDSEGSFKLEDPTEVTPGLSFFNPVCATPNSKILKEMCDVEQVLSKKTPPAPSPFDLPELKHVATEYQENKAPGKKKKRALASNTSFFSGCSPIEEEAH
UniProt P52732, sequence (P52732 whole entry, looked up): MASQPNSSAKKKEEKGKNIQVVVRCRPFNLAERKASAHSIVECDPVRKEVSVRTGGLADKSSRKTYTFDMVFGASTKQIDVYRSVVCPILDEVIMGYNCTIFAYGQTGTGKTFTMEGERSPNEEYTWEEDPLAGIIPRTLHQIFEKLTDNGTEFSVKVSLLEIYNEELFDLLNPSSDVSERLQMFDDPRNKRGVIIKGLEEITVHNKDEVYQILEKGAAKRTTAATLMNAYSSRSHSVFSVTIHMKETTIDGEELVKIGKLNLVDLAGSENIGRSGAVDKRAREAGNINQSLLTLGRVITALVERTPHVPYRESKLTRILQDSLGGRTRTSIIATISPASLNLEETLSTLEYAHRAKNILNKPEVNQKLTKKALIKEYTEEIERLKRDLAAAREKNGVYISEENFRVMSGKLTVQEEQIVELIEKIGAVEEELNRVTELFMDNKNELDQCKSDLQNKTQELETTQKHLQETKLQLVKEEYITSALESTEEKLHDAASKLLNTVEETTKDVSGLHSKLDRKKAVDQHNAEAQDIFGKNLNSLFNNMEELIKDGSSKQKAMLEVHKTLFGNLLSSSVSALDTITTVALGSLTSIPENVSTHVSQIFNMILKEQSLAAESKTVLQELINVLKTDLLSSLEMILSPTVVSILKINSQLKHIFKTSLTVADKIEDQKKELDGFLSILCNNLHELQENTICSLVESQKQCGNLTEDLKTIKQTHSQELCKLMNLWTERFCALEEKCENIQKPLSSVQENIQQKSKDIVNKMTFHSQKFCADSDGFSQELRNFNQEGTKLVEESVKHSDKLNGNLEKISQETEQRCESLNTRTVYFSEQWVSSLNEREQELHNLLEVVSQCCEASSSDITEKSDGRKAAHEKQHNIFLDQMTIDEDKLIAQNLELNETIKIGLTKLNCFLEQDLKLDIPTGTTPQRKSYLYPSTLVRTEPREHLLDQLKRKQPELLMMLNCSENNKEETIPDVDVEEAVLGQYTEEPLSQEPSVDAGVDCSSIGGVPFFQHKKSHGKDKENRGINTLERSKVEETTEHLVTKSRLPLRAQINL
UniProt Q9NZL9, sequence (Q9NZL9 whole entry, looked up): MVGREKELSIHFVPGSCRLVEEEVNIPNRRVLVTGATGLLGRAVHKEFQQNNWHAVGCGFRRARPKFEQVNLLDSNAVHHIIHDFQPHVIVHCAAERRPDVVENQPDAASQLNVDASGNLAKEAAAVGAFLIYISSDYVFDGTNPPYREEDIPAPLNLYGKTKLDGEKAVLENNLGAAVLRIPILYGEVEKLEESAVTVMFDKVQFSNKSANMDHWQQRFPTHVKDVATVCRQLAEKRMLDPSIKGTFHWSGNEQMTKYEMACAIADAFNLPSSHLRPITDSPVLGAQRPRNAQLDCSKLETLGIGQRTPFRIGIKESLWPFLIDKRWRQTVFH

| Target | log2 fold change |
| --- | --- |
| MED16 (UniProt Q9Y2X0) | -0.014 |
| LAP3 (UniProt P28838) | 0.082 |
| LUZP1 (UniProt Q86V48) | -0.024 |
| KSR1 (UniProt Q8IVT5) | -0.003 |
| LTN1 isoform 3 (UniProt O94822) | 0.04 |
| MAP2K3 isoform 3 (UniProt P46734) | 0.113 |
| MRPL46 (UniProt Q9H2W6) | 0.024 |
| MCU (UniProt Q8NE86) | 0.04 |
| KIF14 (UniProt Q15058) | 0.016 |
| KIF15 (UniProt Q9NS87) | 0.019 |
| MAP3K4 (UniProt Q9Y6R4) | 0.005 |
| LIMS1 isoform 3 (UniProt P48059) | 0.014 |
| KIF11 (UniProt P52732) | 0.023 |
| KIFC1 (UniProt Q9BW19) | 0.021 |
| MAT2B (UniProt Q9NZL9) | -0.018 |
| MFF isoform 2 (UniProt Q9GZY8) | 0.011 |
| KPNA2 (UniProt P52292) | 0.005 |
| MED8 isoform 2 (UniProt Q96G25) | -0.002 |
| MAPK8 isoform 3 (UniProt P45983) | 0.027 |
| MGST3 (UniProt O14880) | -0.017 |

| Target | log2 fold change |
| --- | --- |
| KIF4A (UniProt O95239) | 0.007 |
| MPP1 (UniProt Q00013) | -0.001 |
| MAP4 (UniProt E7EVA0) | 0.024 |
| LARS2 (UniProt Q15031) | 0.029 |
| LIMK2 isoform 3 (UniProt P53671) | -0.017 |
| KPNA4 (UniProt O00629) | -0.032 |
| MAP7D3 (UniProt Q8IWC1) | -0.019 |
| METTL7A (UniProt Q9H8H3) | -0.028 |
| LYN (UniProt P07948) | 0.605 |
| LUC7L (UniProt Q9NQ29) | -0.013 |
| LYSMD3 (UniProt Q7Z3D4) | 0.056 |
| KRR1 (UniProt Q13601) | 0.003 |
| METTL2A (UniProt Q96IZ6) | -0.004 |
| MARK3 (UniProt P27448) | -0.015 |
| MLH1 (UniProt P40692) | 0.051 |
| KLC2 (UniProt Q9H0B6) | 0.008 |
| MCCC1 (UniProt Q96RQ3) | 0.028 |
| MAPK3 (UniProt P27361) | 0 |
| MITD1 (UniProt Q8WV92) | 0.024 |

compound: CN1CCN(c2nc(C3=C(c4c[nH]c5ccccc45)C(=O)NC3=O)c3ccccc3n2)CC1 [sotrastaurin]; assay: as above
Procedure, shortened: as §1

| Target | log2 fold change |
| --- | --- |
| MED16 (UniProt Q9Y2X0) | -0.018 |
| LAP3 (UniProt P28838) | 0.042 |
| LUZP1 (UniProt Q86V48) | -0.01 |
| KSR1 (UniProt Q8IVT5) | -0.065 |
| LTN1 isoform 3 (UniProt O94822) | 0.03 |
| MAP2K3 isoform 3 (UniProt P46734) | -0.008 |
| MRPL46 (UniProt Q9H2W6) | 0.032 |
| MCU (UniProt Q8NE86) | 0.017 |
| KIF14 (UniProt Q15058) | 0.01 |
| KIF15 (UniProt Q9NS87) | 0 |
| MAP3K4 (UniProt Q9Y6R4) | -0.014 |
| LIMS1 isoform 3 (UniProt P48059) | -0.162 |
| KIF11 (UniProt P52732) | 0.026 |
| KIFC1 (UniProt Q9BW19) | 0.071 |
| MAT2B (UniProt Q9NZL9) | 0.013 |
| MFF isoform 2 (UniProt Q9GZY8) | -0.044 |
| KPNA2 (UniProt P52292) | 0.038 |
| MED8 isoform 2 (UniProt Q96G25) | 0.091 |
| MAPK8 isoform 3 (UniProt P45983) | 0.01 |
| MGST3 (UniProt O14880) | -0.015 |

| Target | log2 fold change |
| --- | --- |
| KIF4A (UniProt O95239) | -0.003 |
| MPP1 (UniProt Q00013) | -0.007 |
| MAP4 (UniProt E7EVA0) | -0.008 |
| LARS2 (UniProt Q15031) | 0.072 |
| LIMK2 isoform 3 (UniProt P53671) | -0.05 |
| KPNA4 (UniProt O00629) | 0.03 |
| MAP7D3 (UniProt Q8IWC1) | -0.024 |
| METTL7A (UniProt Q9H8H3) | -0.028 |
| LYN (UniProt P07948) | -0.045 |
| LUC7L (UniProt Q9NQ29) | -0.068 |
| LYSMD3 (UniProt Q7Z3D4) | 0.002 |
| KRR1 (UniProt Q13601) | -0.021 |
| METTL2A (UniProt Q96IZ6) | 0.011 |
| MARK3 (UniProt P27448) | -0.228 |
| MLH1 (UniProt P40692) | 0.02 |
| KLC2 (UniProt Q9H0B6) | -0.016 |
| MCCC1 (UniProt Q96RQ3) | 0.054 |
| MAPK3 (UniProt P27361) | -0.017 |
| MITD1 (UniProt Q8WV92) | 0.039 |
